High-throughput results (PubChem)
D2 ag-1: agonists of human D2 dopamine receptor | P14416 | HEK293 T-REx D2 cells, calcium flux agonist mode | activation, % at 2 µM | actives 0.53% (n = 340,000) | AID 485358;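 active = activation over 3 SD above normal in the single-dose calcium agonist read, cut at about 30% in these data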; note: 0% is about no effect
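Tetracycline-induced HEK293 T-REx cells with force-coupled D2 receptor, plated overnight at 30 C, loaded with no-wash calcium dye. After a 10 s baseline, compound was pin-added and calcium flux read kinetically for 180 s; calcium rises flagged agonists.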
D2 antagonist: D2 dopamine receptor (human) antagonism | P14416 | HEK293 TREx D2 cells, calcium flux, dopamine EC80 | inhibition, % at 10 µM | actives 2% (n = 340,000); in the data active = inhibition above about 30%; inactive = below that, where a call was filed; note: 0% is about no effect
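Read-out: kinetic calcium fluorescence (1 cycle/s) in inducible HEK293 T-REx D2 cells after an EC80 dopamine addition that followed 180 s compound preincubation. Loss of the dopamine response indicates antagonism.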
D2 PAM-1: positively modulates the human D2 dopamine receptor allosterically; actives 0.34% (n = 340,000); HEK293 T-REx D2, calcium flux, EC20 dopamine potentiation; AID 485347; P14416; potentiation, % at 10 µM;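 active = potentiation over 3 SD above the plate norm, cut at about 30% in these data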; note: 0% is about no effect
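Calcium flux readout, no-wash dye, 1 read/s. Inducible HEK293 Trex D2 line, overnight 30 C. Compound alone 180 s (agonist flags), then EC20 dopamine, another 180 s to score potentiation.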
D2 ag-2: human D2 receptor agonism in beta-arrestin assay; AID 624465; activation, % (concentration not given with the values); P14416; DiscoveRx PathHunter D2 beta-arrestin, luminescence, 90 min; 100% = 57 uM dopamine signal; actives 0.084% (n = 360,000); in the data active = activation above about 40%; inconclusive = between about 15% and that limit
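DiscoveRx PathHunter D2 beta-arrestin cells (2,100/well) attached overnight, then compound-stimulated 90 min at 37 C in HBSS/10 mM HEPES/0.1% Tween-20 buffer; beta-galactosidase complementation read by luminescence after 1 h at ambient temperature. Dopamine 57 uM final (EC100) as control.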
D2 PAM-2: human D2 receptor positive allosteric modulation; P14416; DiscoveRx D2 beta-arrestin cells, luminescence, 90 min; 100% = 57 uM dopamine signal; potentiation, % (no concentration beside the values); actives 0.23% (n = 360,000); AID 624464; in the data active = potentiation above about 50%; inconclusive = mostly about 30% to 49%
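PathHunter D2 cells, attached overnight at 37 deg C, received compound in DMSO plus dopamine at EC20 (50 nM final) for 90 min at 37 deg C. Beta-arrestin recruitment was read as luminescence after 1 h with detection reagent at ambient temperature.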
D3 arrestin ag: confirmation of human D3 dopamine receptor agonists, beta-arrestin | shares compounds with D2 ag-1 | DiscoveRx D3 beta-arrestin cells, luminescence, 90 min | Potency, µM (highest dose often 76.9 µM), without a hit: at the highest dose activation, usual class: activators | actives 4% (n = 2,300) | AID 720506;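 note: potency is the fitted concentration of half-maximal effect; 100% = dopamine control response; nearly all actives have a fitted effect of over 70% in size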
Target sequence (P35462 whole entry, looked up): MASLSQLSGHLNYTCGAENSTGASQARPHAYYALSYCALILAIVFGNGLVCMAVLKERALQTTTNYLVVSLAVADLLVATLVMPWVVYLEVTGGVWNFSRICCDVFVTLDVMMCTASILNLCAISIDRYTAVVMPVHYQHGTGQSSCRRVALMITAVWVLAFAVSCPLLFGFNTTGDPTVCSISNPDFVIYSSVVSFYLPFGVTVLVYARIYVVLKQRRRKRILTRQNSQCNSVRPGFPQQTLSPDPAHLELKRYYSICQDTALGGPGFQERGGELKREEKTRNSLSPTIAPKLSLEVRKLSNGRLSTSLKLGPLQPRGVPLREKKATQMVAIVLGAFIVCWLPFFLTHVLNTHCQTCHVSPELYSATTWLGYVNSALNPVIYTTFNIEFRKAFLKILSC
D2 ag-3: D2 receptor agonism, beta-arrestin counterscreen; actives 5.9% (n = 2,300); DiscoveRx PathHunter D2 beta-arrestin, luminescence, 90 min; response scale: percent relative to full dopamine signal; shares compounds with D2 ag-1; Potency, µM (doses to about 76.9 µM), without a hit: top-dose activation, hits mostly activators; note: potency is the fitted concentration of half-maximal effect; % of control where 0% means no effect; nearly all actives have a fitted effect of over 70% in size
* = called active by the depositor; ? = inconclusive; · = no result shown; ! = not confirmed by another sample. In the library only some 2.4% were active in any assay of this set; here they are far more common. Unless noted, calls come from the whole dose curve; as a rule, active = well fitted activation curve with a large enough effect; inconclusive = small, poorly fitted or top-dose-only effect; inactive = flat fitted curve, though single readings scatter.

SMILES	D2 ag-1	D2 antagonist	D2 PAM-1	D2 ag-2	D2 PAM-2	D3 arrestin ag	D2 ag-3
COCCCNC(=O)C(C)n1c2ccccc2c2cnn(C)c(=O)c21 (stereo not given)	0	·	4	·	·	·	·
CC(=O)NC(c1cc(Cl)c2cccnc2c1O)C1CC1 (stereo not given)	-1	-17	3	·	·	-31%	-6%
Cc1nnc(NC(=O)CCC(=O)N2CCN(CCOc3cccc4ccccc34)CC2)s1	55*	52*	-24	?	-22	?	?
Nc1nc(CN2CCN(c3ccccc3F)CC2)nc(Nc2ccccc2)n1	60*	47*	-24	6	-3	9%	16%
COc1ccc([C@H](C)NC[C@H](O)c2ccc(O)c(NC=O)c2)cc1	33*	4	-5	-3	-17	-1%	0%
Cc1ccc(CCNC(=O)CN2CCN(Cc3ccc(Cl)cc3)C2=O)cc1	1	·	1	·	·	·	·
Nc1nc(CN2CCN(c3ccccc3F)CC2)nc(N2CCCc3ccccc32)n1	82*	79*	-17	?	13	?	?
CC(C)CNC(=O)c1c(-c2ccccc2)c(-c2ccccc2)nn(C)c1=O	0	·	2	·	·	·	·
COC(=O)c1cc(OC)c(OC)cc1NC(=O)c1ccco1	1	-4	2	2	-3	·	·
CCC1CCCCN1S(=O)(=O)c1ccc(C(=O)Nc2sc3c(c2C(=O)NC)CCC3)cc1 (stereo not given)	1	·	-2	·	·	·	·
C=CCn1c(SCCCC)nc(O)cc1=O	15	31*!	-12	-2	-7	1%	-1%
NS(=O)(=O)c1ccc(-c2ccc(/C=N/NC(=O)c3ccc([N+](=O)[O-])cc3)o2)cc1	0	5	1	1	5	·	·
CCCN(CCC)CCOc1cc(C)ccc1C(C)C	·	·	·	?	-10	20%	?
O=S(=O)(c1ccc2nc(COc3ccc(Cl)cc3Cl)[nH]c2c1)N1CCOCC1	0	38*	1	1	-11	6%	4%
Cc1c(Cl)cccc1NC(=O)CSC(C)c1nc2ccccc2c(=O)[nH]1 (stereo not given)	-1	29	2	-3	-14	-13%	-4%
OC(COc1c(F)cc(Br)cc1F)CN1CCN(c2ccc(F)cc2)CC1 (stereo not given)	59*	71*	-30	1	-14	?	?
CCOC(=O)C1(CCOc2ccccc2)CCN(CCCn2cccn2)CC1	57*	77*	-21	2	-13	8%	18%
CCOc1ccc(/C(C)=N/NC(=O)c2nnn(-c3nonc3N)c2-c2cccs2)cc1	10	2	6	-3	-1	-5%	2%
Cc1ccc(-c2nc(NCc3ccco3)c3ccccc3n2)cc1	0	-3	-5	-15	-18	·	·
CCc1ccc(NC(=O)C(=O)NCCN2CCN(C(=O)c3ccco3)CC2)cc1	67*	1	-23	?	20	5µM*	?
COc1ccc(/C(C)=N/NC(=O)c2nnn(-c3nonc3N)c2-c2cccs2)cc1	3	-8	15	-5	-9	0%	-4%
COCCn1c(=O)[nH]c2cc(C(=O)NCCN3CCN(c4cccc(Cl)c4)CC3)ccc2c1=O	59*	87*	-4	15	-23	10%	?
CCN(CC)C(=O)CSc1nc2nc(C)cc(C)c2c(=O)[nH]1	0	-15	-6	2	-2	·	·
O=C(NNC(=S)Nc1cccc(C(F)(F)F)c1)c1ccncc1	·	·	·	-5	-27	·	·
CNC(=S)NC1CC2CCCC(C1)N2Cc1ccccc1OC (stereo not given)	1	0	-8	1	-17	·	·
SMILES	D2 ag-1	D2 antagonist	D2 PAM-1	D2 ag-2	D2 PAM-2	D3 arrestin ag	D2 ag-3
Cc1cc(-c2n[nH]c(=S)n2/N=C/c2sccc2C)n[nH]1	66*	-15	-26	-2	-2	-16%	-12%
COc1ccc(OC)c(NC(=O)CCN2CCN(c3ccccc3)CC2)c1	87*	80*	-28	?	6	?	?
COc1ccc(/C=C/C(=O)O/N=C(\N)c2cccnc2)cc1OC	-2	-6	-3	6	16	·	·
CCc1ccc(CN2CCN(C(=O)c3ccco3)CC2)cc1	80*	83*	-18	78*	?	5.6µM*	14µM*
C/C(=N\NC(=O)c1nnn(-c2nonc2N)c1-c1ccccc1)c1ccco1	10	-2	26	-15	-14	2%	1%
O=c1oc2ccccc2cc1-c1nc2c(s1)CCc1ccccc1-2	-1	9	-10	11	?	·	·
CC(=O)N1CCc2cc(Br)cc(S(=O)(=O)N3CCN(c4cccc(C(F)(F)F)c4)CC3)c21	·	·	-7	·	·	·	·
Nc1nc(C(=O)N2CCOCC2)nn1C(=O)c1ccc(Cl)cc1	0	23	6	0	0	-12%	-10%
CCCCc1ccc(NC(=O)COc2cccc3c(=O)n(C)ccc23)cc1	0	·	-8	·	·	·	·
COCCNC(=O)c1ccc2c(c1)NC(=O)C(CS(=O)(=O)Cc1ccc(F)cc1Cl)N2 (stereo not given)	-1	·	·	·	·	·	·
CC(=O)N1CCc2cc(C(=O)CN3CCC(C)CC3)ccc21	1	7	-4	2	-4	·	·
Fc1ccc(OCCOCCN2CCCC2)cc1	·	·	·	3	-5	·	·
COc1ccc(N2CCN(Cc3nc(N)nc(N4CCCc5ccccc54)n3)CC2)cc1	49*	7	-12	4	-9	4%	14%
COC(=O)CN(C)C(=O)CC1C(=O)NCCN1CC(C)(C)C (stereo not given)	40*	-3	-12	-2	-3	-5%	-1%
OC1CCN(Cc2ccc(OCc3ccccc3)cc2)CC1	-1	5	-8	5	-18	·	·
CCCn1c(COc2ccccc2)nc2ccccc21	·	·	·	?	3	?	18%
